Assay [1] is described as follows: AP1 Signaling Pathway (AID 357).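 Further: ME-180 reporter cells stimulated with EGF at its EC50 level; on the % scale 0 is the no-effect control and ±100 the full control effect.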 The gist of the method:
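A ratiometric CCF4 readout (405 nm excitation; 460 and 530 nm emission) quantified AP-1-driven beta-lactamase in ME-180 cells after 5 h with compound and EC50 EGF; AC50 values were derived for activators and inhibitors.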

Assay [2] in a line: NFAT Signaling Pathway (AID 444).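 Further: carbachol stimulus at about its EC50 of 1 µM final; on the % scale 0 is the no-effect control and ±100 the full control effect.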 Conditions: Jurkat NFAT-bla M1, carbachol, beta-lactamase ratio, 5 h; at 17.2 µM (top of the series) unless noted. The gist of the method:
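Read-out: CCF4 FRET ratio (460 nm/530 nm) after 1 h RT dye loading, used for %activity and AC50 from titration series. Cells: Jurkat NFAT-β-lactamase/M1 line, treated with compound plus 1 uM carbachol for 5 h, 37 °C.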

The nature of assay [3]: Stat Signaling Pathway (AID 446).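 Further: ME-180 cervical cancer cells given 40 pM IL-6 alongside compound; SIE-controlled beta-lactamase reporter measured as 460/530 nm FRET emission ratio; on the % scale 0 is the no-effect control and ±100 the full control effect.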 The procedure, abridged:
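ME-180 SIE-bla cells; overnight plating; cpd + IL-6 40 pM, 5 h, 37 C; LiveBLAzer 2.5 h RT; 460/530 nm emission ratio. Normalized to 300 pM IL-6 and 125 nM JAK inhibitor controls.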

For assay [4], the target named is Glucocorticoid receptor (Homo sapiens) (UniProt P04150). In words: GR-GFP Redistribution (AID 450;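 active means compounds whose dose series gives a full or clear partial fitted curve of increased nuclear translocation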; further: potency means the concentration at half of the fitted maximal effect). As to conditions: U2OS GR-GFP nuclear translocation, laser cytometry, 2 h.
Glucocorticoid receptor (Homo sapiens), sequence (P04150 whole entry, looked up, the tested form may be a part): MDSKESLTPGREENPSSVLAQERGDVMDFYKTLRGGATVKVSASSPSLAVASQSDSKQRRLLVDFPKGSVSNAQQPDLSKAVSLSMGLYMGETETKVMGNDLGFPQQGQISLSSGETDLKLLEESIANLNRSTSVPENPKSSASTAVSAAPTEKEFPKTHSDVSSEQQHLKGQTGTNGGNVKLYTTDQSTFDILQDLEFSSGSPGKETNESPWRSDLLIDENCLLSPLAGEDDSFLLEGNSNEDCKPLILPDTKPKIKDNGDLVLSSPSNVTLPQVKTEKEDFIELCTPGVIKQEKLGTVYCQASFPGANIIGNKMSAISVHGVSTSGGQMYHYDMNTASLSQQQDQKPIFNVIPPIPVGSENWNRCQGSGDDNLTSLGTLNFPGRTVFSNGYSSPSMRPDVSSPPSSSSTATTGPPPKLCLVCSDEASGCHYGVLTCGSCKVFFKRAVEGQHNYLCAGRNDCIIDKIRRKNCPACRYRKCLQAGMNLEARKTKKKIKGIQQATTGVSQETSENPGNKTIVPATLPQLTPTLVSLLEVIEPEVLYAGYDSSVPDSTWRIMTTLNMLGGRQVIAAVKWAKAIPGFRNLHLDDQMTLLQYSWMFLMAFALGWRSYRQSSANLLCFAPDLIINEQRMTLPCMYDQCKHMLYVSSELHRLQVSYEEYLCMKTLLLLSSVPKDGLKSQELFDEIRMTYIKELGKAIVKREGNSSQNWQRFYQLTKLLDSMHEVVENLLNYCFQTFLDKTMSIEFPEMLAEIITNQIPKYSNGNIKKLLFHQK
For assay [5] the target is unchanged. Nature of the assay: GR-EFC Redistribution (AID 451; calls by dose curve; further: potency means the concentration at half of the fitted maximal effect). As to conditions: CHO-K1 GR-EFC translocation, beta-gal luminescence, 2 h. The procedure, abridged: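 Translocation of GR-ED fusion to nuclear EA restores b-gal, read by luminescence after 1 h room-temperature detection. Engineered CHO-K1 biosensor cells, 1,000/well, exposed 2 h at 37 C to titrations up to 46 uM final.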

Assay [6] concerns the target Mitogen-activated protein kinase 10 (Mus musculus) (UniProt Q61831). In words: JNK3 AlphaScreen Assay (AID 530).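 Further: kinase came from lysate of stimulated human HepG2 cells; signal reports phosphorylation of biotinylated GST-cJun 1-79 at Ser73 with 10 µM ATP; on the % scale 0 is the no-effect control and ±100 the full control effect.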 The gist of the method: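 Room-temperature AlphaScreen kinase assay; pre-activated HepG2 lysate as JNK3 source, biotin-GST-cJun(1-79) substrate, 10 uM ATP, compound 15 min preincubation.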
Assay [7] addresses 3',5'-cyclic-AMP phosphodiesterase 4B (Homo sapiens) (UniProt Q07343). In words: qHTS Assay for Inhibitors of PDE-IV (AID 607; active means well fitted activation curve with a large enough effect in the main read-out, with a control signal flat, not every such curve was filed as active; further: % of control where 0% means no effect). The gist of the method:
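ACTOne HEK293 cells carry a modified cAMP-gated CNG channel and express endogenous PDE4; plated 1000 cells/well, compounds up to 22.9 uM final. Membrane-potential dye fluorescence (ex 535/em 590) was read; parental cells received 10 uM forskolin + 100 uM RO 20-1724.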

The nature of assay [8]: qHTS Assay for Lipid Storage Modulators (AID 1519; calls by dose curve). As to conditions: Drosophila S3 cells, BODIPY lipid droplet/cell ratio, laser cytometry, cells loaded with oleic acid. The gist of the method:
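Cells seeded at 5,000 per well were treated with compounds over a concentration series and loaded with oleic acid (400 uM, as added). Lipid droplet fluorescence (488 nm excitation, 500-530 nm channel) was read by laser-scanning cytometry and normalized to 20 uM Triacsin C.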

Assay [9] deals with Ubiquitin carboxyl-terminal hydrolase 1 (Homo sapiens) (UniProt O94782). Nature of the assay: Inhibitors of USP1/UAF1: Pilot qHTS (AID 504865; active means well fitted inhibition curve with a large enough effect;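 further: rhodamine fluorescence freed from ubiquitin-rhodamine substrate followed over time; top concentration of the series differs between compounds; on the % scale 0 is the no-effect control and ±100 the full control effect; nearly all actives have a fitted effect of over 35% in size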). The procedure, abridged: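 Deubiquitinase activity followed as kinetic rhodamine fluorescence release from 150 nM Ub-Rho. 1 nM USP1/UAF1 with compound, after 15 min room-temperature preincubation, in HEPES pH 7.8 buffer containing TCEP, EDTA, BSA and Tween-20.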
Ubiquitin carboxyl-terminal hydrolase 1 (Homo sapiens), sequence (O94782 whole entry, looked up): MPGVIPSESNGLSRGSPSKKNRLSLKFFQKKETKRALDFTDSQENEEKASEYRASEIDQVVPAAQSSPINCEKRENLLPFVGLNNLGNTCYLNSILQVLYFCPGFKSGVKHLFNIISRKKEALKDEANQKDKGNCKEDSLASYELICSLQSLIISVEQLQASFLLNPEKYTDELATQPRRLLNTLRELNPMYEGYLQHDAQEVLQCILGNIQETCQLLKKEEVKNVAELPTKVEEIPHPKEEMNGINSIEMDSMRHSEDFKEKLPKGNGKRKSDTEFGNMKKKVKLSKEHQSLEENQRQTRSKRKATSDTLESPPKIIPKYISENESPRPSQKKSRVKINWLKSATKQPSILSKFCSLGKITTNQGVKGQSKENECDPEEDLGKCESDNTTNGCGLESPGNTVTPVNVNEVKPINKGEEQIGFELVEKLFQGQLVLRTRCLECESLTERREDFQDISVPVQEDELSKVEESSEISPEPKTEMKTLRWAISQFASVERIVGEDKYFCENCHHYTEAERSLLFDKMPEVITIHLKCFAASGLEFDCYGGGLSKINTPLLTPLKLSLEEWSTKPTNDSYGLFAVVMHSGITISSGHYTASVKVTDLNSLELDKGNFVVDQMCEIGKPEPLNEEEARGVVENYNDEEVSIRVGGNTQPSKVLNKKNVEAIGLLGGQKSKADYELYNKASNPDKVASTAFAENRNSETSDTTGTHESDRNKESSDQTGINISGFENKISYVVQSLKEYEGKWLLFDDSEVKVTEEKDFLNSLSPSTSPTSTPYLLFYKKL

[10] abbreviates: measured here: cell count channel max response.
Where [11] appears, read: measured here: lipid channel max response.

Records with an inconclusive call do not appear. Calls of active or inactive are those of the source. Unless noted, the call rests on the fitted dose curve; in most records, active means well fitted curve in either direction with a large enough effect (not every such curve was filed as active); inconclusive means small, poorly fitted or top-dose-only effect, or another doubt; inactive means flat fitted curve, though single readings scatter.

3',5'-cyclic-AMP phosphodiesterase 4B (Homo sapiens), sequence (Q07343 whole entry, looked up): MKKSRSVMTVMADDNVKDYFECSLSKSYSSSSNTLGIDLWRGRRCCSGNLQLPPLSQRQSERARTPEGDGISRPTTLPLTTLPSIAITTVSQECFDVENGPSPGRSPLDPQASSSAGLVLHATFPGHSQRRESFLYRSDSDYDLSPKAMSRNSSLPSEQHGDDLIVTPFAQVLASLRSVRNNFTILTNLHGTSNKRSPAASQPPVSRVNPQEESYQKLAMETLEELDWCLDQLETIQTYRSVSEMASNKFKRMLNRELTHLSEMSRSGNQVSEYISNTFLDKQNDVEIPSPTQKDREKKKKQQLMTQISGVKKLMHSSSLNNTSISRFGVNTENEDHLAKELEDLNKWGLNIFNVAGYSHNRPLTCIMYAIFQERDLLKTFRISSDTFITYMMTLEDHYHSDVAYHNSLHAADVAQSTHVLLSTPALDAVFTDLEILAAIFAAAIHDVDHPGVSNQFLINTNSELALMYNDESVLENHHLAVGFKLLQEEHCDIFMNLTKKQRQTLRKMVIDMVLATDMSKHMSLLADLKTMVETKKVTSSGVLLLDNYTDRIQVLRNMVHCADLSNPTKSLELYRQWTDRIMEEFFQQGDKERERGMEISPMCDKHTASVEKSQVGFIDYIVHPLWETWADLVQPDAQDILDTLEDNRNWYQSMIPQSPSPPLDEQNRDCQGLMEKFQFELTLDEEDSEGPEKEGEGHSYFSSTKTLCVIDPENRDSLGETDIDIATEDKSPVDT

`Cc1cn([C@@H]2C[C@H](N=[N+]=N)[C@H](CO)O2)c(=O)[nH]c1=O`: the compound was classed as inactive in [1], in [3] and in [7]. Also, the activity change, negative = inhibition in [2] is -2.1% (inactive); in assay [8] (at 25.7 µM (top of the series)), -0.533% (inactive). The Potency in [4] and in [5] was > 20.6 µM (inactive) in each case. Moreover, the Potency entry in assay [6] and in assay [9] was “inactive” in each case. Besides, the max response in assay [8] (setting [10]) is -19.5%; in assay [8] (setting [11]), -18.3%.
For `COc1cc(C2Oc3cc(C4Oc5cc(O)cc(O)c5C(=O)C4O)ccc3OC2CO)ccc1O` (stereo not given), the call in assay [1] and in assay [3] was inactive. For the same compound, the activity change, negative = inhibition in assay [2] was 22.6% (inactive); in assay [8] (at 57.5 µM (top of the series)), 18.7% (inactive). Also, the Potency in assay [4] was > 20.6 µM (inactive). In addition, the max response came out at 5.37% in [8] (setting [10]) and 24.8% in assay [8] (setting [11]).
Turning to `CC(=O)S[C@H]1CC2=CC(=O)CC[C@@]2(C)[C@H]2CC[C@@]3(C)[C@H](CC[C@]34CCC(=O)O4)[C@@H]12`, the call in [1], in assay [3] and in [7] was inactive. Besides, the activity change, negative = inhibition in [2] was -8.69% (inactive); in assay [8] (at 25.7 µM (top of the series)), -7.24% (inactive). Further, the Potency was 2.45 µM (active) in assay [4] and > 20.6 µM (inactive) in [5]. The Potency result in assay [6] and in assay [9] was “inactive” in each case. The max response in assay [8] (setting [10]) and in [8] (setting [11]) was -20.4% throughout.
On to `CC(=O)OCC(=O)[C@@]1(OC(C)=O)[C@H](C)C[C@H]2[C@@H]3C[C@H](F)C4=CC(=O)C=C[C@@]4(C)[C@]3(F)[C@H](O)C[C@@]21C`, for which the outcome in [1], in assay [3] and in [7] was inactive. The activity change, negative = inhibition in [2] was 4% (inactive); in [8] (at 25.7 µM (top of the series)), -2.11% (inactive). Also, the Potency in assay [4] was 0.00203 µM (active); in assay [5], 0.0775 µM (active). For the same compound, the Potency entry in [6] and in assay [9] was “inactive” each time. Moreover, the max response was -15.4% in assay [8] (setting [10]) and -17.2% in [8] (setting [11]).
As for `C[C@@]12CCC(=O)C[C@@H]1CC(=O)[C@H]1[C@H]3CCC[C@]3(C)C(=O)C[C@@H]12` (tested in a mixture with another compound), the outcome in [1], in assay [3] and in [7] was inactive. Moreover, the activity change, negative = inhibition was -7.43% (inactive) in [2] and 0.558% (inactive) in [8] (at 25.7 µM (top of the series)). In addition, the Potency in assay [4] and in [5] was > 20.6 µM (inactive) in each case. Besides, the Potency entry in assay [6] and in assay [9] was “inactive” throughout. In addition, the max response amounted to 2.78% in assay [8] (setting [10]) and 4.64% in [8] (setting [11]).
Regarding `C[N+](C)(CCCOc1ccccc1)c1ccccc1`, the call in [1], in assay [3] and in assay [7] was inactive. Moreover, the activity change, negative = inhibition is -17.9% (inactive) in [2] and 3.08% (inactive) in assay [8] (at 25.7 µM (top of the series)). Moreover, the Potency in [4] was > 20.6 µM (inactive). Besides, the Potency entry in assay [6] and in [9] was “inactive” throughout. In addition, the max response in assay [8] (setting [10]) came to 0.349%; in assay [8] (setting [11]), 5.95%.
On to `CC[C@H](CC[C@H](C)[C@@H]1CC[C@@H]2[C@H]3CC=C4C[C@@H](O)CC[C@]4(C)[C@H]3CC[C@]21C)C(C)C`, for which the call in assay [1] and in [7] was inactive. Besides, the activity change, negative = inhibition in [2] was -3.85% (inactive); in assay [8] (at 25.7 µM (top of the series)), 2.08% (inactive). The Potency in assay [4] and in assay [5] was > 20.6 µM (inactive) each time. Also, the max response in assay [8] (setting [10]) is -14.8%; in assay [8] (setting [11]), -14.7%. Also, the Potency result in assay [9] was “inactive”.

The record behind these values is PubChem BioAssay (NCATS).
